In PubChem BioAssay (NCI):
Compounds without any hit were thinned out: in the full panel of roughly 79,000, 15% have a hit. Unmarked numbers belong to inactive results. The source made the active and inactive calls. No stated cut-off is given here; in the data, active means growth inhibition above about 70%; inactive means the rest.

Key:
[1] = NCI Yeast Anticancer Drug Screen. Data for the rad50 strain (AID 155);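 further: 0% = growth of vehicle-only cultures of the same strain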; conditions: S. cerevisiae rad50 strain growth inhibition; at 50.0 µM; stronger effect = higher value
In short: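 Genetically altered yeast (DNA repair pathway); compound treatment; growth inhibition vs vehicle ctrl.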

[2] = NCI Yeast Anticancer Drug Screen. Data for the mec2-1 strain (AID 157); conditions: S. cerevisiae mec2-1 strain, at 50.0 µM, stronger effect = higher value
In short: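 Strain: mec2-1 (DNA repair/cell cycle alteration). Compound exposure, then growth measured; inhibition expressed relative to vehicle.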

[3] = NCI Yeast Anticancer Drug Screen. Data for the sgs1 mgt1 strain (AID 161);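 further: 0% = growth of cultures given vehicle only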; conditions: S. cerevisiae sgs1 mgt1 strain, at 50.0 µM, stronger effect = higher value
In short: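 Inhibition of yeast growth, normalised to vehicle-treated controls, is reported for a strain bearing genetic alterations in DNA damage repair.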

[4] = NCI Yeast Anticancer Drug Screen. Data for the cln2 rad14 strain (AID 165);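 further: 0% = growth equal to vehicle treated cultures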; conditions: S. cerevisiae cln2 rad14 strain, at 50.0 µM, stronger effect = higher value
In short: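 Compounds are applied to the cln2 rad14 yeast strain, and growth is then compared with that of vehicle-treated cultures to give inhibition.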

[5] = NCI Yeast Anticancer Drug Screen. Data for the bub3 strain (AID 167); conditions: S. cerevisiae bub3 mutant strain, at 50.0 µM, stronger effect = higher value
In short: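 Yeast carrying a defined mutation is treated with each compound, and growth is compared with that of vehicle-exposed cells to give inhibition.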

[6] = NCI Yeast Anticancer Drug Screen. Data for the mlh1 rad18 strain (AID 175); conditions: S. cerevisiae mlh1 rad18 strain growth inhibition; at 50.0 µM; stronger effect = higher value
In short: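 Read-out is yeast growth inhibition, calculated against vehicle-only controls. The compound was applied to a strain engineered with DNA damage repair alterations.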

| SMILES | growth inhibition [1] | growth inhibition [2] | growth inhibition [3] | growth inhibition [4] | growth inhibition [5] | growth inhibition [6] |
| --- | --- | --- | --- | --- | --- | --- |
| N#CS.[Co+3].[NH-]CC[NH-].[NH-]CC[NH-].[NH-]CC[SH2+] | 12.2% | 43% | 13.2% | 3.2% | 35.6% | 9.65% |
| ClC1OC(Cl)(Cl)C(Cl)(Cl)OC1(Cl)Cl (stereo not given) | 7.7% | 3.75% | 35% | -4.25% | 18.8% | 45.9% |
| O=C1NC(=O)C(=Cc2ccccn2)C(=O)N1 | -0.95% | -25% | -0.45% | 18.6% | -6.4% | 2.3% |
| CNC(=O)c1[nH]cnc1/N=N/N(C)N | 85.2% (active) | 91.8% (active) | 90.5% (active) | 87.9% (active) | 89% (active) | 89.3% (active) |
| CC(C)C1NC(C(C)C)N2C(C(C)C)N12 (stereo not given) | -0.05% | -17.2% | -14.3% | -24.5% | -2.25% | -1.5% |
| CN1C2CCC1CC(O)(c1ccc(Cl)cc1)C2 (stereo not given) | 26.1% | 16.4% | 16.6% | 16.1% | 30.4% | 28.1% |
| [C-]#[O+].[C-]#[O+].[C-]#[O+].[Cr].c1ccc(P(CC[PH+](CC[PH+](CC[PH+](c2ccccc2)c2ccccc2)c2ccccc2)c2ccccc2)c2ccccc2)cc1 (stereo not given) | 36.3% | 13.6% | 41.5% | 18.6% | 33.8% | 37.8% |
| C[C@]12CC[C@@H](OC(=O)N(CCCl)N=O)C[C@@H]1CC[C@@H]1[C@@H]2CC[C@]2(C)C(=O)CC[C@@H]12 | 1.55% | -3.4% | 26.5% | -0.75% | 13.2% | 59.9% |
| O=C(O)C(=O)O.[NH2-].[NH2-].[Pt+2] | 8.3% | -4.9% | 0.15% | -5.05% | 2.6% | -3.8% |
| O=c1cc(N2CCNCC2)nc2ccccn12 | 2.9% | 4.4% | 4.95% | 1.4% | 6.95% | 6.35% |
| CN(N)c1ccc([N+](=O)[O-])cc1[N+](=O)[O-] | -5.75% | -39.1% | -29.8% | -6.2% | -3.2% | -39.1% |
| C[CH2][Pb]([Br])([CH2]C)[CH2]C | -17.7% | -1.4% | -5.85% | -14.1% | -4.15% | -1.45% |
| [I][Ni][I].c1ccc([PH+](c2ccccc2)c2ccccc2)cc1.c1ccc([PH+](c2ccccc2)c2ccccc2)cc1 | 21% | 38.4% | 64% | 17.6% | 5.7% | 48.7% |
| C[C@]12CC[C@H]3[C@@H](CCC4=C[C@@H](OC5OCC(OC6OC(CO)C(O)C(O)C6O)C(O)C5O)CC[C@@]43C=O)[C@@]1(O)CCC2C1=CC(=O)OC1 (stereo not given in full) | -31.8% | -20.4% | -29.6% | -4.1% | -16.7% | 2.2% |
| COC12c3ccccc3-c3ccccc3C1[C@@H](C(=O)O)[C@H]2C(=O)O (stereo not given in full) | 11.2% | 1.6% | -11.6% | -14% | -24.4% | -10.3% |
| O=CC1(c2ccccc2)CCNCC1 | -0.95% | 3.85% | 15.5% | 6.35% | 0.85% | 8.85% |
| CC(C)C1(Cc2ccccc2)C(=O)NC(=S)NC1=O | -2.05% | -0.8% | 9.3% | -2.85% | -14.2% | -2.7% |
| C1CCC(N2CSC3CCCCC32)CC1 (stereo not given) | -0.65% | -12.2% | 4.35% | -18.2% | 16.2% | 5.6% |
| O=C(Nc1ccccc1F)C(Cl)(Cl)Cl | 6.55% | -5.2% | 9.3% | -5% | 16.7% | 26.2% |
| CC(CCOc1ccc2ccc(=O)oc2c1)C1=CC(=O)C(C)(C)O1 (stereo not given) | -6.1% | -8.3% | 21.1% | 0.05% | -7.25% | -44.1% |

| SMILES | growth inhibition [1] | growth inhibition [2] | growth inhibition [3] | growth inhibition [4] | growth inhibition [5] | growth inhibition [6] |
| --- | --- | --- | --- | --- | --- | --- |
| CC[C@@H]1C[C@H]2CC3c4[nH]c5ccc(O)cc5c4CCN(C2)C31 | 3.4% | -24.4% | 23.6% | 5.35% | -1.45% | 5.6% |
| N#CN | -9.55% | -17.2% | 22.1% | -16.1% | -13.2% | -5.8% |
| CC1C(C)(C)P(=O)(Oc2ccc3ccccc3c2)C1(C)C (stereo not given) | 71.6% (active) | 55.3% | 84% (active) | 80.7% (active) | 94.4% (active) | 56.6% |
| C/C(CCl)=N\NC1=NC(C)(CCl)P(=O)(NNc2ncccn2)S1 (stereo not given) | 8.05% | 11.2% | 5.2% | 11% | 8.85% | 7.35% |
| [N-]=[N+]=[N-] | 6.75% | 5.75% | 15% | -3.05% | 18% | -13.7% |
| Fc1cccc2cc3cccc[n+]3cc12 | 5.6% | 6.65% | 3.55% | -36.3% | 15.6% | -1.8% |
| ClCCCCBr | 17.6% | -14.2% | 20.4% | 13.5% | 2.4% | 18.8% |
| CC(NC(=O)c1ccccc1)N(C)[N+](=O)[O-] (stereo not given) | -3.7% | 4% | 2.5% | -13.4% | 5.45% | -5.55% |
| CCCCCC(C)C1C(=O)NC(=O)NC1=O (stereo not given) | 6.4% | 12.9% | 2.65% | 5.7% | 7.8% | -6% |
| CC[C@@H]1[C@H]2C[C@H]3[C@@H]4N(C)c5ccccc5[C@]45C[C@@H](C2[C@H]5O)N3[C@H]1O (stereo not given in full) | -12.4% | -6.15% | -5.15% | 5.05% | -13.7% | 15.6% |
| CC(=O)N1CN2CN(C1)CN(C(C)=O)C2 | 0.3% | -8.95% | -5.3% | -26.6% | -9.05% | -5.85% |
| CCCC[S][Hg][I] | 92.5% (active) | 98.7% (active) | 97.9% (active) | 38.9% | 99.1% (active) | 98.8% (active) |
| [Au].[NH-]CC[NH-].[NH-]CC[NH-] | 9.45% | -5.5% | -17.4% | -7.05% | -0.55% | -12.5% |
| N#Cc1cccnc1 | 4.75% | -4.15% | 4.1% | 5.6% | 9.05% | 2.75% |
| COc1cc(C2c3cc4c(cc3OC(C)(O)C2C(C)=O)OCO4)cc(OC)c1OC (stereo not given) | -10.2% | -0.15% | 3.9% | -18.6% | -1.1% | -7.45% |
| COCC1OC2OC3C(COC)OC(OC4C(COC)OC(OC5C(COC)OC(OC6C(COC)OC(OC7C(COC)OC(OC8C(COC)OC(OC1C(O)C2O)C(O)C8O)C(O)C7O)C(O)C6O)C(O)C5O)C(O)C4O)C(O)C3O (stereo not given) (tested in a mixture with another compound) | 13.2% | -13.6% | -4.6% | 20.1% | -18.8% | -64.7% |
| [Cu+2].[NH-]c1ccccc1C(=O)O.[NH-]c1ccccc1C(=O)O | -34.8% | -21.8% | -13.9% | -87.7% | -27.1% | -52.4% |
| CCCCC1(CCO)C(=O)NC(=O)NC1=O | -12.1% | -2.65% | -5.7% | -19.1% | 28.4% | -20.6% |
| O=C(Cl)C(Br)Cc1ccccc1 (stereo not given) | 11.9% | -19.4% | 0.95% | 7% | 28.6% | 2.1% |
| O=[N+]([O-])c1cccc(P(=O)(O)O)c1 | -7.3% | 53.5% | 3.35% | 5.25% | -4.5% | 0.85% |
